Test systems include MDA-MB-435 melanoma; SW-620 colon; MCF7 breast; HCT-116 colon; HCC-2998 colon; KM12 colon; BT-549 breast.
Common to all, as to experiment: NCI-60 one-dose screen, 48 h (100 = growth as untreated, 0 = no growth, -100 = all killed)
Conditions in all cases: 10 µM unless noted

Compounds without any hit were thinned out: in the full panel of roughly 83,000, 20% have a hit.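 Activity criterion: percent growth below 10, measured after cells in 96-well plates were exposed to a single compound concentration for 48 hours.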 Unmarked numbers belong to inactive results. Active and inactive are the calls of the source.

The record followed here is PubChem BioAssay (NCI).

With `COc1cc(CCn2nnc3c(Nc4ccc(N5CCOCC5)cc4)ncnc32)cc(OC)c1`, the growth was 68.2% with MDA-MB-435 melanoma; 90.8% in the test on SW-620 colon; 102% with MCF7 breast; 101% in the test with HCT-116 colon; 99.7% in the test on HCC-2998 colon; 81.6% in the test on KM12 colon.
With `COc1ccc(/C=C2\Oc3cc(OCCN4CCCC4)ccc3C2=O)c(OC)c1`, the growth with BT-549 breast was 94.2%; in the test on MDA-MB-435 melanoma it was 94.3%; with SW-620 colon, 79.2%; in the test with MCF7 breast it was 85.1%; in the test with HCT-116 colon it was 41.3%; with HCC-2998 colon, 98.2%. Moreover, the growth in the test on KM12 colon is 74.3%.
`CCN1C(=O)N(CC)C2C1NN=c1s/c(=C3\C(=O)N(C4CCCC4)c4ccccc43)c(=O)n12` (centres undefined): the growth in the test with BT-549 breast is 20%; with MDA-MB-435 melanoma it was -42.8% (active); in the test with SW-620 colon it was 28.5%; in the test on MCF7 breast, 21.4%; with HCT-116 colon it was 0.802% (active); with HCC-2998 colon, -16.7% (active). Besides, the growth in the test with KM12 colon is 10.9%.
Consider `C#CCN1C(=O)/C(=c2\sc3n(c2=O)C2C(NN=3)N(CC)C(=O)N2CC)c2ccccc21` (centres undefined), for which the growth in the test on BT-549 breast was 39.7%; in the test with MDA-MB-435 melanoma, -63.2% (active); in the test on SW-620 colon, 24.3%; in the test on MCF7 breast, 23.3%; in the test on HCT-116 colon it was 4.43% (active); in the test with HCC-2998 colon, -1.47% (active). Moreover, in the test on KM12 colon, the growth is 14.1%.
On to `c1ccn2nnnc2c1`, for which the growth with BT-549 breast was 67.2%; in the test on MDA-MB-435 melanoma, 99.5%; in the test on SW-620 colon it was 106%; in the test on MCF7 breast, 93.1%; with HCT-116 colon, 87.5%; in the test with HCC-2998 colon, 91.6%. For the same compound, the growth in the test on KM12 colon is 99.5%.
Regarding `NC(=S)NN=C1CCCCC1`, the growth in the test on BT-549 breast was 85.6%; with MDA-MB-435 melanoma, 88.8%; in the test with SW-620 colon, 69.1%; in the test with MCF7 breast, 15.9%; in the test with HCT-116 colon, 8.08% (active); in the test with HCC-2998 colon, 105%. Further, in the test on KM12 colon, the growth is 107%.
With `COc1ccc(OC)c(/C=C2\Oc3cc(OCCN4CCCC4)ccc3C2=O)c1`, the growth in the test on BT-549 breast is 95.7%; with MDA-MB-435 melanoma it was 97%; in the test with SW-620 colon, 81.4%; in the test on MCF7 breast, 88.1%; with HCT-116 colon, 69%; in the test with HCC-2998 colon, 98.7%. Also, the growth with KM12 colon is 85.4%.
Take `CCCCCCCC/C=C\CCCCCCCCOc1ccccc1CCOP(=O)(O)OCC[N+](C)(C)C`: the growth in the test on BT-549 breast is 88.3%; in the test on MDA-MB-435 melanoma, 92.7%; in the test with SW-620 colon, 67.8%; in the test with MCF7 breast, 74.2%; with HCT-116 colon, 27.2%; in the test on HCC-2998 colon, 74.3%. The growth in the test on KM12 colon is 21.8%.
With `CCN1C(=O)N(CC)C2Nn3c(s/c(=C\c4cccc(F)c4)c3=O)=NC21` (centres undefined), the growth with BT-549 breast was 80.4%; in the test with MDA-MB-435 melanoma it was 5.47% (active); in the test with SW-620 colon it was 57.4%; in the test with MCF7 breast, 54.7%; with HCT-116 colon it was 45.4%; in the test with HCC-2998 colon it was 98.7%. In the test with KM12 colon, the growth was 49.1%.
On to `c1ccc(CCn2nnc3c(Nc4ccc(N5CCOCC5)cc4)ncnc32)cc1`, for which the growth with MDA-MB-435 melanoma is 23.8%; in the test on SW-620 colon, 62.8%; with MCF7 breast, 89.1%; with HCT-116 colon, 54%; in the test on HCC-2998 colon, 105%; in the test with KM12 colon, 53.2%.
Turning to `COc1cccc(-n2cc(-c3nc(Cl)c4ccccc4n3)nn2)c1`, the growth with BT-549 breast was 96.1%; with MDA-MB-435 melanoma, 97.3%; in the test on SW-620 colon, 110%; in the test with MCF7 breast, 92.6%; in the test with HCT-116 colon it was 89.5%; in the test with HCC-2998 colon it was 105%. Moreover, the growth in the test on KM12 colon is 106%.
As to `Oc1ccc(N=Cc2ccccc2)cc1`, the growth with BT-549 breast is 70.7%; in the test with MDA-MB-435 melanoma, 97.8%; in the test on SW-620 colon, 99.9%; with MCF7 breast, 84.8%; with HCT-116 colon it was 60.8%; with HCC-2998 colon, 100%. For the same compound, the growth with KM12 colon is 91.3%.
With `CCN1C(=O)N(CC)C2C1NN=c1s/c(=C\c3cccc(F)c3)c(=O)n12` (centres undefined), the growth with BT-549 breast was 17.1%; in the test with MDA-MB-435 melanoma, -34.1% (active); in the test with SW-620 colon, 28.5%; with MCF7 breast it was 20%; in the test on HCT-116 colon, 6.81% (active); in the test on HCC-2998 colon, 19.5%. Moreover, the growth with KM12 colon was 11.2%.
For `Cc1oc2nc[nH]c(=O)c2c1C(=O)/C=C/c1ccc(Cl)cc1`, the growth in the test on BT-549 breast is 20.2%; in the test with MDA-MB-435 melanoma it was 6.74% (active); in the test on SW-620 colon, 8.49% (active); with MCF7 breast, 15.4%; in the test with HCT-116 colon it was 13.7%; in the test on HCC-2998 colon, 83.1%. For the same compound, the growth in the test with KM12 colon was 13.6%.
`CCCCCC/C=C\CCCCCCCCOc1ccc(CCOP(=O)(O)OCC[N+](C)(C)C)cc1`: the growth is 91.2% in the test on BT-549 breast; 100% in the test on MDA-MB-435 melanoma; 93.2% in the test with SW-620 colon; 79.2% with MCF7 breast; 89.2% in the test with HCC-2998 colon; 59.3% in the test on KM12 colon.
Consider `Cc1ccc(S(=O)(=O)OC2COCOC2C(OS(=O)(=O)c2ccc(C)cc2)C2OCOCC2OS(=O)(=O)c2ccc(C)cc2)cc1` (centres undefined), for which the growth in the test with BT-549 breast was 98.2%; with MDA-MB-435 melanoma, 108%; in the test with SW-620 colon, 108%; in the test with MCF7 breast, 103%; in the test with HCT-116 colon, 105%; in the test on HCC-2998 colon, 113%. Moreover, the growth with KM12 colon was 107%.
